Data from PubChem BioAssay AID1209 (Sanford-Burnham Center for Chemical Genomics, 2008).
Hit rate of the full screen: of about 190,000 compounds, about 810 (0.43%) were called active. What follows is part of a selection rich in actives, with near analogues and random picks from the rest. Values without a mark were called inactive. Cut-off read from the data, not from the text of the source: active = inhibition above about 50%; inactive = the rest.

molecular target: Mannose-6-phosphate isomerase (Homo sapiens) (UniProt P34949); experiment: MPI enzyme activity inhibition – biochemical, fluorescence intensity, coupled assay, primary screen (AID 1209); conditions: purified PMI enzyme, at 20 µM, stronger effect = higher value;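 note: plate controls were DMSO vehicle for no effect and wells lacking substrate for full effect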
Sequence (P34949 whole entry, looked up): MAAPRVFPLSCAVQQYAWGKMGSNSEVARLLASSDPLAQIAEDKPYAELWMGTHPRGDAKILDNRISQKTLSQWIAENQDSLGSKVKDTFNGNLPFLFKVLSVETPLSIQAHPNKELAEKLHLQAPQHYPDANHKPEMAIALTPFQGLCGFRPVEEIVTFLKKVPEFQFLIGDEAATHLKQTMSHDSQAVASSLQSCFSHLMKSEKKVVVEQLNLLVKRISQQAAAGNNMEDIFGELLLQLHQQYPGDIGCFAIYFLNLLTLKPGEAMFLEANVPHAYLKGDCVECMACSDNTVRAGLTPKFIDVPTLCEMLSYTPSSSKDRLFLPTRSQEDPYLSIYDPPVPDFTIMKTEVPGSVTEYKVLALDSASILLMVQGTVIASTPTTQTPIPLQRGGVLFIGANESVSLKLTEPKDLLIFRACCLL

SMILES	inhibition
N#CC1=C2SCN(Cc3ccccc3)CN2C(=O)CC1c1ccccc1F (stereo not given)	25.6%
COC(=O)C1=C(C(=O)OC)SC2(S1)C(C(=O)OC)=C(C(=O)OC)SC1=C2c2cc(C)ccc2NC1(C)C	57% (active)
CC1(C)CC2(CC(c3ccccc3)c3ccc(O)cc3O2)NC(=S)N1 (stereo not given)	-4.8%
COc1ccc(/C=C(\C#N)C(=O)OCC(=O)NC(=O)NCCC(C)C)cc1	-4.9%
Cc1nnc(Sc2cc(NCCO)c([N+](=O)[O-])c3nonc23)s1	-0.7%
CCOC(=O)c1ccc(NC(=O)CCC2COc3ccccc3O2)cc1 (stereo not given)	14.5%
CCOC(=O)COn1c(=O)c(C)[n+]([O-])c2ccccc21	4.8%
CC1=CC(=O)C=C(C)C1=NOc1ccccc1[N+](=O)[O-]	25.5%
COc1cccc(CNC(=O)CCC2CCCN(C3CCOCC3)C2)c1 (stereo not given)	5.9%
COc1ccc(C(=O)COC(=O)CCN=C2NS(=O)(=O)c3ccccc32)cc1OC	-5.9%
CC(Sc1nncn1C)C(=O)Nc1nnc(-c2ccccc2)s1 (stereo not given)	8.5%
Nn1cnnc1N/N=C/c1ccc(Cl)c([N+](=O)[O-])c1	13.3%
COc1ccc(/C=N\NC(=O)c2cccc([N+](=O)[O-])c2)cc1Cn1cc([N+](=O)[O-])cn1	10%
O=C(NCCN1C(=O)S/C(=C\c2ccccc2)C1=O)C1CCN(S(=O)(=O)c2cccs2)CC1	8.1%
O=c1cc(-c2ccccc2)[nH]c2ccccc12	-3.1%
C/C(=N\NC(=O)c1nn(C)c(C)c1Br)c1ccc(NC(=O)c2ccccc2F)cc1	-0.9%
CN(C)c1ccc(/C=N/NC(=S)NCc2ccco2)cc1	-8%
O=C(CSc1nc2ccccc2c(=O)n1CCCN1CCOCC1)N1CCN(c2ccccc2)CC1	-4.4%
Cc1sc(NC(=O)c2cc(-c3ccccc3)nc3ccccc23)c(C(N)=O)c1C	17%
CN(C)c1cccc(C(=O)OCC(=O)Nc2nccs2)c1	-1.5%
COc1ccc2c(c1)-c1nc(NC(=O)c3cccs3)sc1CC2	26.3%
O=C(O)C1Sc2[nH]c(=O)sc2C2c3cc(Cl)ccc3OC(=O)C12 (stereo not given)	50.4% (active)
COc1ccc(CNc2nc(-c3cccnc3)nn2C(=O)C(C)C)cc1	1.5%
CC(C)CC(C(=O)Nc1ccc2c(c1)OCCO2)N1C(=O)c2ccccc2C1=O (stereo not given)	-13.9%
CC1=NN(c2ccccc2)C(=O)/C1=C/C=C/C=C/N(C)C	50.1% (active)
CCNC(=O)CC1SC(=Nc2ccc(C)cc2)NC1=O (stereo not given)	-4.7%
CN=c1scc(-c2ccc(F)cc2)n1/N=C/c1ccc(O)c(O)c1	50.4% (active)

SMILES	inhibition
Cc1cccc(NC(=O)c2ccccc2OCC(=O)N2CCOCC2)c1C	11.4%
CN(C)c1ccc(/C=N/Nc2cc(N3CCOCC3)nc(N3CCOCC3)n2)cc1	73.3% (active)
O=S(=O)(Nc1cc(Sc2cccc3cccnc23)c(O)c2ccccc12)c1ccccc1	9.2%
CCc1c(C)nc2ncnn2c1NC1CCCc2ccccc21 (stereo not given)	15%
COc1ccc(C(=O)C2CCCN(C(=O)COc3ccc(C(C)=O)cc3)C2)cc1F (stereo not given)	57.4% (active)
Nc1ncnc2nc(SCc3ccccc3)[nH]c12	9.5%
CCOC(=O)c1c(NC(=O)Cn2cnc([N+](=O)[O-])n2)sc2c1CCCC2	18.4%
O=C(Nn1cnnc1)C1CCCN1S(=O)(=O)c1ccc(F)cc1 (stereo not given)	-3.3%
c1ccc(C2=Nn3c(nnc3-c3ccco3)SC2)cc1	75.6% (active)
Cc1cccc(NC(=O)C2CCN(S(=O)(=O)c3c(C)noc3/C=C/c3ccco3)CC2)n1	-3.8%
COc1cc(C2NC(=O)NC(C)=C2C(=O)OC(C)C)ccc1OC(=O)c1ccco1 (stereo not given)	1%
Nc1ccc(S(=O)(=O)NC2(C(F)(F)F)NC(=O)N(c3ccccc3Cl)C2=O)cc1 (stereo not given)	3.9%
COc1cc(/C=N/NC(=O)c2cc3ccccc3cc2O)ccc1OCCN1CCCCC1	73.9% (active)
Oc1c(/C=N/Nc2cccc3cccnc23)ccc2ccccc12	-30.2%
CCCC(=O)NCCCc1nc2ccccc2n1C(C)C	2.7%
Cc1nc2c(C(=O)NCCc3ccccc3)c[nH]n2c(=O)c1Cl	60.3% (active)
O=C(c1cnn2c(C(F)F)cc(C3CC3)nc12)N1CCOCC1	53.1% (active)
COc1ccccc1OCC(=O)Nc1ccc(O)cc1C(=O)O	-4%
CCOC(=O)c1sc(NC(=O)CSc2nc(C)cc(C(F)(F)F)n2)c(C#N)c1C	26.6%
COc1ccc(C(=O)Nc2sc3c(c2C#N)CCN(C(C)=O)C3)cc1	5.9%
O=[N+]([O-])c1ccc(Cl)c(/C=N/NC(=S)Nc2ccccc2)c1	66.2% (active)
NC(CO)C(=O)NNCc1ccc(O)c(O)c1O (stereo not given)	78% (active)
COc1ccc(/C(N)=N/OC(=O)CSc2ccc(C)cc2)cc1OC	14.6%
Cc1ccc(C)c(NC2=CC(=O)CC(C)(C)C2)c1C#N	-12%
CNC(=S)Nc1ccc2nc(C)c(C)nc2c1	2.5%
Cc1cccc(C(=O)CC(=O)c2cc(Cl)ccc2O)c1	5.2%
Cc1ccc(C(=O)c2c(C)oc3c2C(=O)C(=O)c2ccccc2-3)cc1	73.3% (active)

SMILES	inhibition
O=c1[nH]c(-c2ccccn2)nc2ccccc12	19.5%
CN1CCN(C(=O)c2cc(-c3ccco3)on2)CC1	-0.9%
O=c1[nH]c(=S)[nH]c2sccc12	-13.4%
CC(C)OCCCNC(=S)Nc1ccc2nc3n(c(=O)c2c1)CCCCC3	-2.7%
COc1ccc(OC)c(NS(=O)(=O)c2ccc(NC(=O)c3ccc(NS(C)(=O)=O)cc3)cc2)c1	1.4%
CCOC(=O)/C(C(=O)Nc1ccc(Br)cc1)=C1/NC(C)(C)Cc2ccccc21	3.3%
c1ccc(CNc2ncnc3nc[nH]c23)nc1	8.8%
CCOC(=O)C1CCN(S(=O)(=O)c2ccc(CC)cc2)CC1	-5.3%
COc1cc(/C=N/Nc2ccc([N+](=O)[O-])cc2S(=O)(=O)N2CCOCC2)cc(OC)c1OC	-6.8%
Cc1ccc(SCC(=O)NC(=O)NCc2ccco2)cc1C	-3.3%
CCn1c(C)nc2cc(C(=O)N/N=C/c3ccccc3C)ccc21	-4.6%
CCCCn1c(SCC(=O)NCc2cccs2)nc2c1c(=O)n(C)c(=O)n2C	9%
COc1cccc(OCc2nc(-c3cccc([N+](=O)[O-])c3)no2)c1	4.9%
Cc1ccc(NC(=O)CSc2nnc(-c3ccncc3)n2C)cc1S(=O)(=O)N1CCOCC1	-7.6%
Cc1ccc(/C=N/N(C)C2=NS(=O)(=O)c3ccccc32)o1	107% (active)
Cn1c(-c2ccco2)n[nH]c1=S	-5%
O=C(NCc1ccc(F)cc1)C(c1cccs1)N(C(=O)c1csnn1)C1CC1 (stereo not given)	0.7%
O=C1NC(=Nc2ccc(Cl)cc2)/C(=C/c2ccco2)S1	1.4%
CNC[C@H](O)c1ccc(O)c(O)c1	63.2% (active)
CCN(C(=S)Nc1ccc(Oc2ccccc2)cc1)c1ccccc1	3.3%
CCOc1cc(/C=N/O)ccc1OCc1ccc(F)cc1	-0.3%
CCn1c2ccccc2c2nc3cc(S(=O)(=O)N4CCOCC4)ccc3nc21	70.3% (active)
CCC1Oc2ccc(C)cc2N(CC(=O)NCc2ccco2)C1=O (stereo not given)	6.6%
CCCCn1cnc(C(=O)OCC)c1N	-3.8%
O=C(NCc1ccncc1)c1ccc(N2CCCC2)c([N+](=O)[O-])c1	72.1% (active)
Cc1onc(-c2ccccc2)c1C(=O)Nc1nnc(COc2ccc(Cl)cc2)s1	76.2% (active)
S=c1[nH]nc(-c2cccnc2)o1	-18.4%

SMILES	inhibition
COc1ccc(S(=O)(=O)N2CCCC(C(=O)NCc3ccccn3)C2)cc1 (stereo not given)	14%
O=[N+]([O-])c1nn(-c2ccc3c(c2)OCCO3)n(O)c1=NC1CCCCC1	6%
O=C(CSCc1ccc(Br)cc1)N=Nc1c(O)[nH]c2ccccc12	4.5%
CCn1c2ccccc2c2nc3ccccc3nc21	4.5%
COC(=O)c1ccccc1N/C=C1\CCc2c(c(C)nn2-c2ccccn2)C1=O	85.2% (active)
Cc1ccc(NC(=O)CSc2n[nH]c(-c3ccco3)n2)c(C)c1	-4%
OC(CNCc1ccccc1)Cn1ccc2ccccc21 (stereo not given)	-1.3%
OCC[n+]1ccc(/C=C/c2c[nH]c3ccccc23)cc1	2.7%
COc1cc(C2CC(=O)N3CN(Cc4ccccc4)CSC3=C2C#N)ccc1OCc1ccccc1 (stereo not given)	45.4%
N=c1sccn1CC(=O)NCc1ccc(Cl)cc1Cl	-8.6%
CC1CCN(CC(=O)N2c3ccccc3CC2C)CC1 (stereo not given)	-23.2%
CC(C)(C)C1CCC(=NNC(=O)c2ccccc2-n2cccc2)CC1 (stereo not given)	21%
COc1ccc(N(C)C(=S)Nc2ccc3nc(C)c(C)nc3c2)cc1	53.7% (active)
Cc1ccc(C(=O)c2coc3c2C(=O)C(=O)c2ccccc2-3)cc1	72.9% (active)
CC1=NN(c2ccc(S(=O)(=O)O)cc2C)C(=O)C1	-63.6%
Cc1cc2c(cc1C)N(C(=O)CSc1nncn1C)C(C)(C)c1ssc(=S)c1-2	10.4%
CCC(=O)Nc1cccc(-n2nnnc2SCC(=O)N2CCCCC2)c1	-4.2%
COC(=O)C(C(=O)OC)=C(/C=C/C=C/N(C)C)N(C)C	2.5%
Cc1nc2sc(C(c3cccs3)N3CCN(c4ccccc4)CC3)c(O)n2n1 (stereo not given)	4.2%
CC(C)(C)NC(=O)COc1ccc(CNc2ccc3[nH]c(=O)[nH]c3c2)cc1	62.2% (active)
O=C(CSc1nccc(=O)[nH]1)Nc1ccc(F)c(Cl)c1	1.7%
O=C(CN1C(=O)NC2(CCc3ccccc3C2)C1=O)Nc1ccc(Cl)cc1F (stereo not given)	8.5%
Cc1c(C(=O)OC(C)C(C)C[N+](C)(C)C)oc2ccccc12 (stereo not given)	1.7%
COC(=O)c1c(NC(=S)Nc2ccc(F)cc2[N+](=O)[O-])sc2c1CCCCC2	63% (active)
